# Screening results: PubChem BioAssay, National Center for Advancing Translational Sciences (NCATS)
# KB-V1 cytotox – qHTS assay for MDR1-selective chemotherapeutics: Primary screen using the drug-selected MDR subline cells KB-V1; 400,000 compounds, 3.4% hits; Potency, µM (titrated, usually from 46.1 µM), hits mostly cytotoxic; KB-V1 MDR cells viability, CellTiter-Glo, 72 h; note: nearly all actives have a fitted effect of over 60% in size
#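 Cytotoxicity via CellTiter-Glo luminescence after 72 h compound exposure at 37 degrees C. Cells: drug-selected KB-V1 line, DMEM phenol-red free plus 10% FBS. Compounds tested at multiple concentrations; normalized data fitted to concentration-effect curves.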
# HT1080 IDH1KD tx – qHTS for induction of synthetic lethality in tumor cells producing 2HG: qHTS for the HT-1080-IDH1KD cell line. HT-1080 IDH1 knockdown viability, ATP luminescence, 48 h. Potency, µM (titrated, usually from 46.1 µM), hits mostly cytotoxic. 360,000 compounds, 2% hits. AID 686971, 2013
#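 Assay cells: HT-1080 with IDH1 knockdown, 750 per well, RPMI/5% FBS. Exposure: 48 h at 37 °C following 2 h pre-incubation. Read: CellTiter-Glo luminescence; fitted concentration-response, curve class assigned.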
# KB-3-1 tox – qHTS assay for MDR1-selective chemotherapeutics: Primary screen using the parental adenocarcinoma cell KB-3-1 | Potency, µM (titrated, usually from 46.1 µM), most hits filed as cytotoxic | AID 1347075, 2019 | KB-3-1 viability, CellTiter-Glo ATP luminescence, 72 h | 400,000 compounds, 1.4% hits; note: nearly all actives have a fitted effect of over 60% in size
#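 KB-3-1 parental drug-naive adenocarcinoma cells in DMEM/10% FBS, incubated 72 h at 37 C with pin-transferred compounds across a concentration series. Viability by CellTiter-Glo luminescence; concentration-response curves fitted after normalization.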
# DT40 TDP1 CPT – qHTS for Inhibitors of human tyrosyl-DNA phosphodiesterase 1 (TDP1): qHTS in cells in presence of CPT. chicken DT40 Tdp1-/-;hTDP1 cells + 20 nM CPT, ATP luminescence, 48 h. Potency, µM (highest dose often 46.2 µM), most hits filed as inhibitors. 420,000 compounds, 12% hits; note: nearly all actives have a fitted effect of over 55% in size
#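 Chicken DT40 Tdp1-/- cells complemented with human TDP1, 400 cells/well, exposed to compounds plus 20 nM camptothecin for at least 48 h at 37 C; viability read as ATP content by CellTiter-Glo luminescence.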
# HT1080NT lethal – qHTS for induction of synthetic lethality in tumor cells producing 2HG: qHTS for the HT-1080-NT fibrosarcoma cell line | HT-1080-NT fibrosarcoma viability, CellTiter-Glo ATP luminescence, 48 h | 360,000 compounds, 1.6% hits | Potency, µM (top dose mostly 46.1 µM), hits mostly cytotoxic | AID 686970, 2013;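 note: NT is the 2HG producing partner of a matched IDH1 knockdown line; nearly all actives have a fitted effect of over 55% in size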
#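 A 48-hour cytotoxicity screen used HT-1080-NT cells plated 2 hours before compound delivery. ATP-based CellTiter-Glo luminescence measured viability, normalized to DMSO and no-cell controls.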
# TDP1 cell noCPT – qHTS for Inhibitors of human tyrosyl-DNA phosphodiesterase 1 (TDP1): qHTS in cells in absence of CPT | DT40 Tdp1-/- hTDP1 cells, no CPT, ATP luminescence, 48 h | Potency, µM (highest dose often 46.2 µM), hits mostly inhibitors | 420,000 compounds, 15% hits | AID 686978, 2013; note: nearly all actives have a fitted effect of over 55% in size
#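 No-CPT arm: Tdp1-/-;hTDP1 DT40 cells (400/well) plus compounds, incubated ≥48 hr at 37 °C. Readout CellTiter-Glo luminescence.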
# Numbers stand for hits; n = inactive; u = inconclusive; x = not tested or not shown; [ ] = another dose, or the depositor's remark. Sampled rows, rich in hits. Any-hit rate of the full collection: about 19%. Calls come from the whole dose curve; as a rule, active = well fitted curve in the direction sought with a large enough effect; inconclusive = small, poorly fitted or top-dose-only effect, or another doubt; inactive = no such curve, though single readings can be large; an effect the other way counts as inactive or inconclusive.
SMILES,KB-V1 cytotox,HT1080 IDH1KD tx,KB-3-1 tox,DT40 TDP1 CPT,HT1080NT lethal,TDP1 cell noCPT
O=C(c1[nH]c(C(F)(F)F)nc1-c1ccccc1)N1CCN(c2ncccn2)CC1,u,u,u,29µM,n,u
COc1cccc(NC(=S)N(CCc2nc3cc(C)c(C)cc3[nH]2)Cc2cccnc2)c1,u,n,n,23.1µM,n,n
COc1ccc2nc(/C=N/NC(=O)CCCCCNC(=O)OC(C)(C)C)ccc2c1,n,n,n,20.6µM,n,18.4µM
COc1ccc(NC(=O)Cn2ccn(Cc3ccccc3)c(=O)c2=O)cc1Cl,x,x,x,n,x,n
Cc1ccc(-n2nc(CO)c(C(=O)NCCCc3ccccc3)n2)cc1,x,x,x,u,x,23µM
S=c1nc2[nH]c3ccccc3c2n[nH]1,n,n,n,n,n,u
Cn1nc(CC(=O)Nc2ncc(Br)s2)c2ccccc2c1=O,n,n,n,10.3µM,n,u
CCCc1cc(=O)[nH]c(SCc2cc(C(=O)OC)c(C)o2)n1,n,n,n,n,n,n
Cc1cccc(N/C(N)=N/c2nc(CSc3ccc(Cl)cc3)cc(=O)[nH]2)c1,n,n,n,8.2µM,n,9.2µM
CC(CCc1ccccc1)NC(=O)COc1cc(F)ccc1[N+](=O)[O-] (centres undefined),n,n,n,n,n,u
CCc1ccc(C(=O)C[n+]2cccc3cc(OC)ccc32)cc1,n,n,13µM,2.9µM,n,3.3µM
O=C(CNS(=O)(=O)c1ccc(Br)s1)N1CCCC1,n,n,n,n,n,n
CCOC(=O)[C@]12CCC=C1N(Cc1ccc(Cl)cc1Cl)C(=O)[C@H](CC(=O)N1CCSCC1)C2,u,n,u,23µM,n,16µM
CCn1c(C)c2c(C)nnc(C)c2c1C,n,n,n,n,n,n
O=C(Cn1c(=O)oc2cc(S(=O)(=O)N3CCCC3)ccc21)N1CCN(c2ccccc2)CC1,n,n,n,u,n,u
Cc1cc(C)cc(NC(=O)c2ccc3c(c2)nnn3C2CCCC2)c1,u,x,u,1.3µM,x,1.5µM
CC1(C)CC(/C=C/c2ccccc2)=Nc2ccccc2N1,n,n,u,18µM,n,21µM
NC(=O)Cn1c(=O)n(Cc2ccccc2)c(=O)c2cccnc21,n,n,n,n,n,n
O=c1cc(-c2ccccc2)n2c(SCc3ccc(Br)cc3)nnc2[nH]1,x,x,x,n,x,n
CCC(c1nc2ccccc2[nH]1)n1c(-c2ccnc(Cl)c2)nc2ccccc21 (centres undefined),u,n,n,n,n,n
O=C(N/N=C/c1ccc(F)cc1)c1cc(-c2ccccn2)nc2ccccc12,n,n,n,u,n,n
CC(C)c1ccc(NC(=O)c2cn(C3CCCC3)c(=O)c3c2c2ccccc2n3C)cc1,n,x,n,n,x,n
Cc1cc(OCC(=O)Nc2c(C(C)C)cccc2C(C)C)no1,n,n,u,13µM,n,8.2µM
CC1CCN(C(=O)COC(=O)C23CC4CC(CC(O)(C4)C2)C3)CC1,n,n,n,n,n,n
COc1ccc(-n2nc(C(=O)N3CCN(c4cccc(C)c4C)CC3)c3c4ccccc4n(C)c3c2=O)cc1Cl,u,x,u,n,x,n
SMILES,KB-V1 cytotox,HT1080 IDH1KD tx,KB-3-1 tox,DT40 TDP1 CPT,HT1080NT lethal,TDP1 cell noCPT
CCOC(=O)c1cc2sccc2n1CC(=O)N1CCN(C(=O)c2ccco2)CC1,n,n,n,n,n,n
Cc1cc(N/N=C/c2ccc(N(C)C)cc2)c2ccccc2n1,n,n,n,n,n,u
O=C(COc1ccc(Br)cc1Cl)NC(=O)Nc1ccc2c(c1)OCCO2,n,n,n,n,n,n
O=C(COC(=O)c1cc(-c2ccccc2)nc2c(Cl)cccc12)c1ccc(F)cc1,n,x,n,n,x,u
O=C(Nc1ccc(F)cc1)C1CCN(S(=O)(=O)c2cccs2)CC1,n,n,n,u,n,u
COc1ccc(C(=O)/C=C/C(=O)N(CC(=O)NCCC(C)C)Cc2cccs2)c(O)c1,10µM,n,n,1.8µM,n,u
COc1ccc(C(OCC(O)CNC(C)c2ccccc2)c2ccc(OC)cc2)cc1 (centres undefined),u,21µM,n,u,u,23µM
NNC(=O)Cn1c(-c2ccccc2)cc(=O)n2ncnc12,n,n,n,n,n,n
Cc1ccc(C(=O)C[n+]2cccc3cc(C)ccc32)cc1,n,n,n,12µM,n,15µM
COc1cccc(Nc2sc(C(=O)c3ccc(F)cc3)c(N)c2C(=O)NCc2ccc(Cl)cc2)c1,n,x,n,n,x,21µM
CCN(CC(=O)Nc1ccccc1OC)CC(=O)Nc1sccc1C#N,n,n,n,u,n,u
CCOc1ccc(C(=O)Nc2ncccc2Cl)cc1,n,n,n,n,n,n
Cc1ccc(NC(=O)CCn2c(=O)c3cccn3c3ccccc32)c(C)c1,n,n,n,u,n,20.6µM
Nc1ccn([C@@H]2O[C@H](CNC(=O)[C@@H](Cc3cccnc3)NC=O)[C@@H](O)[C@H]2O)c(=O)n1,n,n,n,n,n,n
COc1ccc(N2CCN(C(=O)c3ccc(S(=O)(=O)N4CCOCC4)cc3)CC2)cc1,16µM,n,n,u,n,u
O=C(/C=C/c1ccccc1)Nc1cccc(C(=O)N2CCCC2)c1,n,n,n,u,n,n
O=C(CNc1ccccc1)N/N=C/c1ccc([N+](=O)[O-])o1,u,n,u,10µM,n,7.3µM
CCN(Cc1ccccc1)c1ncnc2c1nnn2C,n,x,n,n,x,n
NC(=S)N=Nc1ccc(NN=C(N)N)cc1,u,u,n,1.3µM,u,1.46µM
NC(=O)c1ccc(NC(=O)C#Cc2ccccc2)cc1,n,16.4µM,23.1µM,u,20.6µM,8.2µM
COc1ccc(C(=O)Nc2cc3c(cc2Cl)OCCCO3)cc1,n,n,n,n,n,u
CSc1cccc(NC(=S)N2CCCN(Cc3ccccc3F)C2)c1,n,n,n,u,n,n
COc1ccccc1OC(C)C(=O)Nc1cccc(-c2nc3ccccc3o2)c1 (centres undefined),n,x,n,u,x,21µM
CCOc1ccc(-c2nc(CSCC(=O)NCc3ccco3)c(C)o2)cc1,n,n,n,u,n,u
COc1ccc(Cl)cc1NC(=O)CSc1nc(-c2ccccc2)c2ccccc2n1,x,x,x,7.31µM,x,20.6µM
